Source: PubChem BioAssay (National Center for Advancing Translational Sciences (NCATS))
JMJD2A Tudor inh: qHTS Assay for Inhibitors of JMJD2A-Tudor Domain. AID 504339, 2011. Potency, µM (titrated, usually from 114 µM), hits mostly inhibitors. Lysine-specific demethylase 4A (Homo sapiens), O75164. hit rate 4.4% among 390,000. AlphaScreen JMJD2A-Tudor / H3K4me3 peptide binding; also: nearly all actives have a fitted effect of over 50% in size
G9a inh: qHTS Assay for Inhibitors of Histone Lysine Methyltransferase G9a | Histone-lysine N-methyltransferase EHMT2 (Homo sapiens), Q96KQ7 | AID 504332, 2011 | Potency, µM (doses to about 102 µM), hits mostly inhibitors | G9a H3K9 monomethylation, AlphaScreen, 2 h | hit rate 8.8% among 350,000; also: nearly all actives have a fitted effect of over 75% in size
Target sequence (Q96KQ7 913-1193 limits assumed): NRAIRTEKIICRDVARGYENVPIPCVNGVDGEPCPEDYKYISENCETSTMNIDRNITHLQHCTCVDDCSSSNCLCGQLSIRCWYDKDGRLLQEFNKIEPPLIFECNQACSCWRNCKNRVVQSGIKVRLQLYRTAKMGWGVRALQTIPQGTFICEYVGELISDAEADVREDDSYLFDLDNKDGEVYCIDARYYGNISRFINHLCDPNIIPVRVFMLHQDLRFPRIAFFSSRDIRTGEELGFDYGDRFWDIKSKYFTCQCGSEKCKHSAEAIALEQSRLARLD
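G9a (20 nM) was preincubated 15 min with compound, then reacted 2 h at room temperature with 500 nM biotin-H3K9 peptide and 20 µM SAM. Monomethyl-H3K9 detected by AlphaScreen using anti-H3K9me1 antibody.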
BAZ2B inh: qHTS Assay for Inhibitors of BAZ2B; Bromodomain adjacent to zinc finger domain protein 2B (Homo sapiens), Q9UIF8; AlphaScreen BAZ2B-H3K14Ac peptide displacement; Potency, µM (titrated, usually from 114 µM), usual class: inhibitors; hit rate 4.4% among 360,000; AID 504333, 2011; also: nearly all actives have a fitted effect of over 60% in size
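AlphaScreen luminescence quantifies BAZ2B engagement of H3K14Ac peptide; the protein and biotinylated peptide are both at 50 nM final, buffer PBS pH 7.4 with 0.01% Tween-20, all steps at room temperature.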
HP1b chromo inh: HTS for Inhibitors of HP1-beta Chromodomain Interactions with Methylated Histone Tails | AlphaScreen HP1-beta / biotin-H3K9me3 peptide binding | Potency, µM (highest dose often 114 µM), usual class: inhibitors | hit rate 0.56% among 390,000; also: nearly all actives have a fitted effect of over 70% in size
Target sequence (P83916 whole entry, looked up): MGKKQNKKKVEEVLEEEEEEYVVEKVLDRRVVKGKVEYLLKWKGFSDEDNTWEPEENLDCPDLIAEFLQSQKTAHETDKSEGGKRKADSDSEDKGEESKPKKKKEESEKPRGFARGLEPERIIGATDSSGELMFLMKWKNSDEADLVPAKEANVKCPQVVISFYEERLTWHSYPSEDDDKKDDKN
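AlphaScreen: HP1-beta (50 nM) preformed 30 min with biotin-H3(1-18)K9me3 peptide (50 nM) in PBS pH 7.4, 0.01% Tween-20. Compound added for 30 min at RT, then streptavidin donor/nickel chelate acceptor beads (10 ug/mL) for 30 min.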
L3MBTL1 block: qHTS Assay for the Inhibitors of L3MBTL1; hit rate 0.66% among 230,000; AID 485360, 2010; Potency, µM (top dose mostly 57.1 µM), most hits filed as inhibitors; AlphaScreen L3MBTL1–H3K9me1 peptide binding; Lethal(3)malignant brain tumor-like protein 1 (Homo sapiens), Q9Y468; also: nearly all actives have a fitted effect of over 60% in size
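AlphaScreen assay: L3MBTL1 (50 nM final) was preincubated 30 min at room temperature with biotinylated H3(1-15)K9me1 peptide (75 nM final), then 30 min with library compounds; streptavidin donor and nickel chelate acceptor beads (10 ug/mL final) added, 30 min dark.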
Large screens that a line does not name were inactive; ! = a repeat was not active. Shown are actives, neighbours in structure and some others; about 11% of the full set was active somewhere. Calls follow the shape of the dose curve; as a rule, active = well fitted inhibition curve with a large enough effect; inconclusive = small, poorly fitted or top-dose-only effect; inactive = no such curve, though single readings can be large or run the other way.

CN(C(=O)COC(=O)c1ccc2c(c1)NC(=O)CS2)C1CCS(=O)(=O)C1 (centres undefined)	G9a inh 50µM
CC(C)(C)c1ccc(C(=O)NNc2cc(N3CCCCC3)nc(N3CCCCC3)n2)cc1	JMJD2A Tudor inh inconclusive, BAZ2B inh 10µM, HP1b chromo inh 7.1µM
COc1ccccc1NC(=O)c1ccc2ccccc2c1	none (no result: G9a inh, BAZ2B inh, HP1b chromo inh, L3MBTL1 block)
CC[n+]1c(/C=C(\C)OC)sc2ccccc21	JMJD2A Tudor inh inconclusive, G9a inh inconclusive, BAZ2B inh 56.2µM
Cc1ccc(-c2ccc(C(=O)NCc3ccc(Cl)cc3)o2)c2ccccc12	JMJD2A Tudor inh inconclusive, G9a inh 14µM, BAZ2B inh inconclusive
CCCSc1ncc(Cl)c(C(=O)Nc2nc3ccc(C)cc3s2)n1	none (no result: L3MBTL1 block)
Cc1ccc(N2CCN(C(=O)c3cc(-c4ccc(F)cc4)[nH]c3C)CC2C)cc1 (centres undefined)	JMJD2A Tudor inh inconclusive, G9a inh inconclusive, BAZ2B inh 45µM, HP1b chromo inh inconclusive (no result: L3MBTL1 block)
O=C(N/N=C/c1ccc(OC(=O)c2ccccc2)cc1)c1cccnc1	G9a inh 20µM, BAZ2B inh inconclusive, HP1b chromo inh inconclusive (no result: L3MBTL1 block)
COC(=O)c1c(NC(C)=O)c2c3c(sc2n1Cc1cc(C)ccc1C)CCCC3	none (no result: L3MBTL1 block)
COc1ccc(-c2nc(SC(CC(=O)NCCO)c3cccs3)n[nH]2)cc1 (centres undefined)	G9a inh 45µM
Cn1cc(S(=O)(=O)N2CCCCCC2)cc1C(=O)N1CCN(c2cccc(C(F)(F)F)c2)CC1	none (no result: L3MBTL1 block)
C=Cc1ccc(CSc2nc(-c3ccc(OC)cc3)nc3c2Cc2c(CO)cnc(C)c2O3)cc1	none (no result: L3MBTL1 block)
CC(C)[C@H](NC(=O)c1ccccc1)C(=O)Nc1cccc(S(=O)(=O)N2CCOCC2)c1	G9a inh inconclusive
Cc1nn2c(C)c(C(=O)N3CCN(c4ccccc4F)CC3)cnc2c1-c1ccc(F)cc1	none (no result: L3MBTL1 block)
Nc1c(/C=C2/C=CC(=O)C(O)=C2)c(=O)nc2sc(CC(=O)N3CCCC3)nn12	JMJD2A Tudor inh 25.1µM, G9a inh 35.5µM, BAZ2B inh 20µM, HP1b chromo inh inconclusive (no result: L3MBTL1 block)
COc1ccccc1N1CCN(C(=O)c2cc(-c3ccc(F)cc3)[nH]c2C)CC1	JMJD2A Tudor inh 56µM, G9a inh 50µM, BAZ2B inh inconclusive, HP1b chromo inh inconclusive (no result: L3MBTL1 block)
CCC(C)Sc1cc(-c2nc3ccc(C)cn3c2NCc2ccccc2)ccc1OC (centres undefined)	JMJD2A Tudor inh 56.2µM, HP1b chromo inh inconclusive (no result: G9a inh, BAZ2B inh, L3MBTL1 block)
COC(=O)c1[nH]c(C)c(/C(O)=C2\C(=O)C(=O)N(CCCN3CCOCC3)C2c2ccccn2)c1C (centres undefined)	JMJD2A Tudor inh inconclusive, G9a inh inconclusive, BAZ2B inh 50µM
NS(=O)(=O)c1ccc(NC(=S)NCC2CCCO2)cc1 (centres undefined)	G9a inh 11.2µM, HP1b chromo inh inconclusive
O=C(CCN1C(=O)/C(=C/c2cccs2)SC1=S)Nc1ccc(C(=O)O)c(O)c1	G9a inh 45µM, BAZ2B inh 56µM (no result: L3MBTL1 block)
CCn1c(CSc2nc3ccccc3s2)nnc1SCC(=O)c1ccc2c(c1)OCCO2	JMJD2A Tudor inh 79.4µM, G9a inh inconclusive
CCOC(=O)c1c(C)oc2nc(C)nc(N3CCN(c4cccc(C(F)(F)F)c4)CC3)c12	G9a inh inconclusive (no result: L3MBTL1 block)
Cc1cccc(NC2=NCC(=O)N2Cc2ccccc2)c1	G9a inh inconclusive
O=[N+]([O-])c1ccccc1NCCOc1ccccc1	JMJD2A Tudor inh inconclusive, G9a inh inconclusive, BAZ2B inh 22µM
S=C(Nc1ccc(Cl)c(Cl)c1)N1CCCC1	none (no result: L3MBTL1 block)
CCOC(=O)C1CSc2[nH]c(=O)sc2C1c1ccccc1 (centres undefined)	G9a inh 45µM (no result: L3MBTL1 block)
O=C(c1ccc(Cl)cc1)[C@@H]1[C@@H]2C(=O)N(c3cccc4ccccc34)C(=O)[C@@H]2C2c3ccccc3C=NN21 (some centres undefined)	JMJD2A Tudor inh inconclusive, G9a inh 20µM
Cc1cc(-c2ccc(S(=O)(=O)NCc3ccccc3Cl)s2)on1	none (no result: L3MBTL1 block)
CCc1ccc(-n2c(=O)c3c4c(sc3n(CC(=O)N3CCCCC3CC)c2=O)CCC4)cc1 (centres undefined)	none (no result: L3MBTL1 block)
O=C1Nc2cc(C(=O)NCCCN3CCCC3)ccc2S/C1=C/c1ccccc1F	JMJD2A Tudor inh inconclusive, G9a inh 14.1µM (no result: L3MBTL1 block)
O=C(NC(=S)Nc1ccc2c(c1)OCCO2)c1cccc2ccccc12	JMJD2A Tudor inh inconclusive, G9a inh 40µM, BAZ2B inh inconclusive
O=[N+]([O-])c1ccc(C[n+]2cccc3ccc4cccnc4c32)cc1	JMJD2A Tudor inh 11µM, BAZ2B inh 13µM (no result: G9a inh)
COc1ccc(S(=O)(=O)c2nnn(-c3ccc(C(C)C)cc3)c2C)cc1	none (no result: L3MBTL1 block)
COc1ccccc1OCCNC(=O)CC(NC(C)=O)c1ccccc1 (centres undefined)	G9a inh 79.4µM (no result: L3MBTL1 block)
COc1ccc(NC(=O)NNC(=O)c2ccccc2-n2cccc2)cc1OC	BAZ2B inh inconclusive (no result: G9a inh)
CCCCOC(=O)Sc1nc2ccccc2o1	G9a inh 25µM
NC1=NN=C(N2N=C(c3ccco3)CC2(O)C(F)(F)F)n2ncnc2C1 (centres undefined)	BAZ2B inh 79µM
Cc1c(C(=O)Nc2ccc(F)c(C(F)(F)F)c2)sc2nc(-c3ccccc3)cn12	none (no result: L3MBTL1 block)
Cc1cccc(CCN=c2c([N+](=O)[O-])nn(-c3ccccc3)n2O)c1	JMJD2A Tudor inh 50.1µM, G9a inh inconclusive, HP1b chromo inh inconclusive (no result: BAZ2B inh, L3MBTL1 block)
Cc1ccc(C(=O)Nc2cccc(O)c2)cc1S(=O)(=O)N1CCCCCC1	none (no result: L3MBTL1 block)
Cc1ccc(NC(=O)CN2CCC(Cc3ccccc3)CC2)cc1S(=O)(=O)N(C)C	JMJD2A Tudor inh 18µM, G9a inh 8.9µM, BAZ2B inh 40µM, HP1b chromo inh inconclusive
CN1CCC(=NNC(=O)C(=O)NC2CCCC2)CC1	JMJD2A Tudor inh 40µM, BAZ2B inh inconclusive (no result: L3MBTL1 block)
CCOC(=O)Cc1csc(NC(=O)CSc2cc(Cl)ccc2Cl)n1	G9a inh 22.4µM, BAZ2B inh inconclusive
Cc1cc(-c2n[nH]c(=S)n2/N=C/c2cccc([N+](=O)[O-])c2)n[nH]1	JMJD2A Tudor inh 7.9µM, G9a inh 1.6µM, HP1b chromo inh inconclusive
C/C(=N/N=C(/N)SCc1ccccc1)C(C)(C)C	G9a inh 10µM
COc1ccc(OCc2ccc(C(=O)NN)cc2)cc1	JMJD2A Tudor inh inconclusive, G9a inh 44.7µM (no result: L3MBTL1 block)
CC(=O)c1cc2c(cc1NC(=O)CCC1CCCC1)OCO2	none (no result: JMJD2A Tudor inh, HP1b chromo inh)
O=c1[nH]c2ccccc2c2oc(CCl)nc12	G9a inh 35µM
O=C(Nc1nc2ccc(S(=O)(=O)N3CCCC3)cc2s1)c1ccccn1	JMJD2A Tudor inh inconclusive, G9a inh 13µM, BAZ2B inh inconclusive (no result: L3MBTL1 block)
O=C(N/N=C\c1ccc(O)c([N+](=O)[O-])c1)C1COc2ccccc2O1 (centres undefined)	none (no result: G9a inh)
CCCCC(c1nnnn1CS(=O)(=O)c1ccc(C)cc1)N1CCN(c2ccccc2)CC1 (centres undefined)	JMJD2A Tudor inh inconclusive, G9a inh inconclusive, L3MBTL1 block inconclusive
O=C(CCCCCn1c(=S)[nH]c2ccccc2c1=O)N1CCOCC1	G9a inh 35µM
CCC(Sc1ccc2nnc(-c3ccc(OC)c(OC)c3)n2n1)C(=O)O (centres undefined)	G9a inh 7.9µM (no result: L3MBTL1 block)
CC(C(=O)N1CCN=C1c1ccccc1)N1C(=O)c2ccccc2C1=O (centres undefined)	none (no result: G9a inh)
